The record followed here is ChEMBL document CHEMBL3988442, “University of Dundee, Small-Polar-MMV Screening Library” (2021).

SMILES strings stand for the structures. The whole screen tested about 48,000 compounds, of which about 13,000 (27%) showed an effect of 50% or more. The list shows a part of the results.

The subject of this assay is Wolbachia pipientis. Nature of the assay: Anti-Wolbachia Cell-Based Screen. In kind it is functional. Details: scale not given: in the data most compounds retested in dose-response had high values. Particulars: 5 µM.
As to `CCOCCCNC(=O)c1nc2c(s1)CCCN2c1ccc(C)nn1.O=C(O)C(F)(F)F`, the “Percent Effect” value is on record as -5.598%. As for `CCN(C(c1cccnc1)c1ccc(F)c(F)c1)S(C)(=O)=O` (configuration not stated), the “Percent Effect” value stood at 5.552%. On to `Cc1cc(NC(=O)c2ccc(N3CCOCC3)c(C)c2)[nH]n1`, for which the “Percent Effect” value turned out to be 7.693%. For `Cc1oncc1C(=O)N1CCC2(CCN(Cc3cccc(F)c3)C2=O)C1` (configuration not stated) the value was 82.89%; for `CN1CCN(c2nc(-c3cnn(C)c3)cs2)CC1`, 4.898%; for `Cc1nc(CN2CCN(Cc3cc4n(n3)CCNC4)CC2)cs1`, -7.4%. As for `Fc1ccc2c(c1)C(NCc1nnc3n1CCCCC3)CCCO2` (configuration not stated), the “Percent Effect” value is reported as -5.807%.

With `N#Cc1ccccc1CN1C[C@@H]2CC[C@H](C1)N(CC1CCC1)C2=O`, the “Percent Effect” value is given as -9.781%. In the case of `Cc1nnc(NCc2cccnc2N(C)C)c(C#N)c1C`, the “Percent Effect” value is given as -6.334%. With `Cc1ccsc1C(=O)N1CCCn2nnc(Cn3cccn3)c2C1` the figure was -8.648%; with `CCC(C)NC(=O)c1cncc(Br)c1` (configuration not stated), 12.99%; with `Cc1nc(CN(C)C2CCN(Cc3nnc(C4CC4)o3)C2)no1` (configuration not stated), 115.8%. As to `O=C(NCc1ccccn1)c1cnc(C2CCCN2)cn1` (configuration not stated), the “Percent Effect” value stood at 135%. With `O=C(c1cc(-c2cccs2)on1)N1CCCCC1Cn1cccn1` (configuration not stated) the figure was 91.35%; with `c1cnnc(N2CCCC2CNc2nc3ccccc3o2)c1` (configuration not stated), 0.7954%; with `Cn1cc(CNCCn2cccn2)c(-c2cccnc2)n1`, 3.416%. For `O=C(Nc1ccccc1C(=O)NCCN1CCOCC1)c1ccco1` the value was 0.2432%; for `CN(C)C[C@@H]1[C@H]2CN(C(=O)c3cc(=O)[nH]c4ccc(F)cc34)C[C@@H]12`, -6.499%; for `Cc1occc1C(=O)N1C[C@H](Oc2ccccn2)[C@H]2OCCC[C@H]21.O=C(O)C(F)(F)F`, -5.077%.

For the molecule `Cc1c(CN2CCOCC2)c(O)n(CCO)c(=O)c1C#N`, the “Percent Effect” value came out at 129.2%.

For `CC1c2ncc(Cn3cncn3)n2CCN1C(=O)c1ccsc1` (configuration not stated), the “Percent Effect” value was found to be 106%. With `CN(C[C@@H]1CCC[C@@H]2CN(c3ncccn3)C[C@@H]21)C1CC1.O=C(O)C(F)(F)F` the figure was 9.93%.

Turning to `Cc1nc(-c2ccc(C(=O)O)cc2)cc(C2CCN(C(C)C)C2)n1` (configuration not stated), the “Percent Effect” value is on record as -2.545%. With `CNC(=O)CCc1cc(C2CCCN2C(=O)CO)nc(C)n1` (configuration not stated) the figure was 135.9%; with `CCN(CC1CCCO1)C(=O)Nc1ccc(OC)c(C)c1` (configuration not stated), 118.7%. In the case of `CCOCCN1CCN(Cc2nnc(-c3ccco3)o2)CC1`, the “Percent Effect” value is on record as 1.125%. Take `CC(C)c1ccc(C(=O)O)cc1S(=O)(=O)Nc1ccc(=O)n(C)c1`: the “Percent Effect” value was -9.9%.

With `c1cc(-c2nnc([C@H]3CCNC3)o2)ccn1`, the “Percent Effect” value was -9.06%. For the molecule `Fc1cccc(-c2nnn3c2COC(CNc2ncccn2)C3)c1` (configuration not stated), the “Percent Effect” value amounted to -1.841%. On to `Cc1cnn(CC2CCCN2CC(=O)N(C)Cc2ccsc2)c1` (configuration not stated), for which the “Percent Effect” value is -8.163%. Regarding `Cc1nc(C)n(CC2CCCCN2Cc2nc3ccccc3o2)n1` (configuration not stated), the “Percent Effect” value is 96.27%. For the molecule `c1cnnc(N2CCCC(NCc3ccc(-n4cccn4)cc3)C2)c1` (configuration not stated), the “Percent Effect” value was -2.089%. Take `O=C(NCC1CCOC1)c1cc(-c2cccc(Cl)c2)on1` (configuration not stated): the “Percent Effect” value is reported as 10.92%. For `c1ccc2oc(N3CCC(c4nncn4C4CC4)CC3)nc2c1`, the “Percent Effect” value was -9.735%.

For the molecule `CC(=O)N(c1ccc(F)cc1)c1nc(CN2CCCC2C(C)C)cs1` (configuration not stated), the “Percent Effect” value came to -4.339%.

Consider `CCN(Cc1ccncc1)C(=O)c1cn(CCC2CCCCC2)nn1`, for which the “Percent Effect” value is listed as 4.586%. For `Cc1nn(C)c(N(C)C)c1CNCC(O)COc1ccc(F)cc1` (configuration not stated) the value was -24.06%. For `Cc1ccc(CN(C)C(=O)c2n[nH]c(N)c2-c2ccccc2)o1` the value was 90.65%; for `Cc1nn(C)c(Cl)c1C1CCCN1Cc1ccccn1` (configuration not stated), 85.99%; for `O=C(N[C@@H]1CN(c2ncccn2)C[C@@H]2CCCO[C@@H]21)c1ccncc1.O=C(O)C(F)(F)F.O=C(O)C(F)(F)F`, -5.975%. With `CCn1cnnc1C1CCCN(C(=O)COc2ccc(Cl)cc2)C1` (configuration not stated), the “Percent Effect” value is recorded as 6.691%. For `CCOc1ccc(-c2c(C#N)c(N)nc3c2COCC3)cn1` the value was 106.3%; for `Cl.N[C@@H](Cc1ccccc1)c1nnc(S(=O)(=O)Cc2cccc(Cl)c2)o1`, 90.15%.

Regarding `CCNc1ncc(C(=O)NCCNc2ccncc2C)cn1`, the “Percent Effect” value is 11.05%. For the molecule `Cc1nn(C(C)(C)C)c(=O)n1CC(=O)NC(C)(C)C`, the “Percent Effect” value was -3.979%.

In the case of `CCOCC(=O)N1C[C@H]2CC[C@@H]1CN(C(=O)c1ccncc1)C2`, the “Percent Effect” value was -0.6982%. Turning to `CCOc1cccc2c1OCC(C(=O)NS(=O)(=O)c1cccs1)=C2`, the “Percent Effect” value worked out at 95.96%. For the molecule `Cc1cc(CN2CCCC(C)(CO)C2)ccc1F` (configuration not stated), the “Percent Effect” value was -2.653%. On to `O=C(CCn1ccnc1)N1CC[C@@H](c2ccc3ccccc3c2)[C@H](O)C1`, for which the “Percent Effect” value was 3.256%.

For `CCCc1nc(C(=O)N2C[C@H](CO)C[C@H](CN3CCOCC3)C2)cs1`, the “Percent Effect” value worked out at -13.1%.

`O=C(Cn1nnn(-c2cccs2)c1=O)NCC1CCOC1` (configuration not stated): the “Percent Effect” value is reported as 8.767%.

Take `Cc1nn(C)c2c(N(C)Cc3cccs3)nc(C3CC3)nc12`: the “Percent Effect” value is recorded as 84.71%.

On to `O=C(CCc1ccc(=O)[nH]n1)N1CCCC(COc2ccc(F)cc2)C1` (configuration not stated), for which the “Percent Effect” value is -3.616%. For `CN1C[C@@H](NC(=O)c2ccccc2)C[C@H]1c1nc(-c2cnccn2)no1`, the “Percent Effect” value is reported as -2.532%. For `CN(C)c1nccc(C2CN(c3ccccc3)CCO2)n1` (configuration not stated) the value was 99.49%; for `CS(=O)(=O)NCc1cc(=O)n2c(n1)CN(Cc1ccco1)CCC2.O=C(O)C(F)(F)F`, -0.8444%. For `COCC(=O)N1CCC2(C1)c1ccccc1S(=O)(=O)N2C` (configuration not stated) the value was 99.03%. As for `Cl.O=C1NCCCCC1NCc1csc(-c2ccccn2)n1` (configuration not stated), the “Percent Effect” value was -2.48%. Turning to `Fc1cccc(-c2nc(CN3CCOC(Cn4cncn4)C3)co2)c1` (configuration not stated), the “Percent Effect” value is on record as -2.254%.

As for `CN(C)c1nccc(N(C)C2CCOCC2)n1`, the “Percent Effect” value is listed as 2.354%. With `Cn1cnnc1C1CCCN(C(=O)c2cc(Cl)c(Cl)n2C)C1` (configuration not stated) the figure was 115.1%; with `CCOCCN1CCN(c2ccc(C#N)cn2)CC1`, 109.9%; with `CC(=O)N1CCCC(c2ccnc(Nc3cnccn3)c2)C1` (configuration not stated), 134%. In the case of `COc1ccccc1C1(CNc2nnc(C)c(C)c2C#N)CCCC1`, the “Percent Effect” value is given as -5.07%. Regarding `COc1cccc(Cn2cccc(C#N)c2=O)c1`, the “Percent Effect” value is reported as -6.219%. Regarding `Cc1nc(C)n(CC2CCCN2CCCc2ccccc2)n1` (configuration not stated), the “Percent Effect” value was -4.599%. Consider `Cc1nn(C)cc1CN1CCCCCC1c1ccccc1Cl` (configuration not stated), for which the “Percent Effect” value stood at 134.4%.

Regarding `O=C(Nc1ccccc1OCCc1ccccn1)N1CC[C@@H](O)C1`, the “Percent Effect” value turned out to be 116.1%. With `O=S(=O)(CCN1CCCC1Cn1cncn1)c1ccccc1` (configuration not stated), the “Percent Effect” value is on record as 102.1%. Regarding `Cc1ncccc1OC1(C(=O)NCc2noc(C(C)C)n2)CCNCC1`, the “Percent Effect” value was -7.244%. With `Cn1c(CN2CCC(O)CC2)nnc1C1CCCN(c2ccncc2)C1` (configuration not stated), the “Percent Effect” value is given as -3.015%. With `CCOCCn1c(=O)[nH]c2cc(C(=O)N(C)CCc3cn[nH]c3)ccc21`, the “Percent Effect” value turned out to be -12.36%. As for `CCOC(=O)CSc1ccc(-c2nc(C)no2)cn1`, the “Percent Effect” value is reported as -12.26%. Take `CN(C)S(=O)(=O)c1ccc(CNC(=O)C2CC2)cc1`: the “Percent Effect” value came out at 8.545%. With `CC(C)N(C)CC(=O)N1CCCC(c2ccc(C(=O)O)cc2)C1` (configuration not stated) the figure was -10.1%; with `CCn1cc(CN2C[C@H]3CC[C@@H]2CN(C(=O)C2CCC2)C3)cn1`, 1.465%. As for `Cn1ccc2c(-c3ccc(NCCO)nn3)ccnc21`, the “Percent Effect” value is listed as 2.598%. For `Cn1ncc(NCc2cc(F)cc(F)c2)c(Cl)c1=O` the value was -8.673%. For the molecule `CC(C)c1ncc(S(C)(=O)=O)c(C2CCCNC2)n1` (configuration not stated), the “Percent Effect” value is 16.25%. As for `OCCn1ncc2c1CN(CC1CCOc3ccccc3C1)C2` (configuration not stated), the “Percent Effect” value turned out to be 4.778%. Regarding `COC(=O)CN(C(=O)c1ccco1)c1cccc(F)c1`, the “Percent Effect” value came out at 6.947%. For `CC(C)c1noc(CN(CCC2CCCCC2)CC(N)=O)n1` the value was 116.2%; for `CN(C)S(=O)(=O)NCC1(c2ccccc2Br)CC1`, -6.253%. Turning to `O=C(CCn1cc(Cl)cn1)N1CCN(CCOc2ccccc2)CC1`, the “Percent Effect” value turned out to be -6.646%.

Turning to `Cc1ncsc1C(=O)NCCOc1ncc(Cl)cc1Cl`, the “Percent Effect” value is listed as 21.09%. Take `CNc1nc2c(c(C(=O)N3CCCC3)n1)CN(Cc1cc(C)no1)CC2`: the “Percent Effect” value is 97.24%. With `CCOc1ccccc1C(=O)Nn1c(C)cc(C)cc1=O` the figure was 121%; with `Cc1c[nH]nc1C1CCCCN1C(=O)Cn1cc(Cl)cn1` (configuration not stated), -1.424%; with `COCCNC(=O)C1CN(Cc2cccc(C)n2)Cc2ccnn2C1.O=C(O)C(F)(F)F.O=C(O)C(F)(F)F` (configuration not stated), 6.488%.

On to `Cc1nn(C)c(C)c1C1CCCN1C(=O)c1ccc(CN(C)C)cc1` (configuration not stated), for which the “Percent Effect” value is 0.5484%. On to `O=C1NCCCc2[nH]c(Cc3cccc(Cl)c3)nc21`, for which the “Percent Effect” value is on record as -5.245%.

As to `CC1(C)CNC(=O)c2nc(-c3n[nH]c(=O)[nH]3)[nH]c2C1`, the “Percent Effect” value came out at -9.314%.

Regarding `CC(C)(C)Nc1nc(-c2cccnc2)c(-c2ccnc(NCCO)n2)s1`, the “Percent Effect” value is 93.88%. For `NS(=O)(=O)NCc1cc(-c2ccco2)n(CC(F)(F)F)n1` the value was 112.6%; for `OC(CN1CCOCC1)c1ccc(OC(F)(F)F)cc1` (configuration not stated), -7.461%.

`O=C(CCc1ccsc1)N1CCC(n2cc(CO)nn2)CC1`: the “Percent Effect” value was determined as -0.2022%. As for `COc1ccccc1C(C)N1CCN(S(=O)(=O)N(C)C)CC1` (configuration not stated), the “Percent Effect” value was -4.471%.

Consider `COC(=O)C1CCCCN1C(=O)c1ccccc1F` (configuration not stated), for which the “Percent Effect” value is given as 1.901%. With `CCOCC(=O)N(C)c1ccc(F)c(Cl)c1` the figure was 11.18%; with `COc1cc(F)c(S(=O)(=O)N2CCN(C)Cc3ccccc32)cc1OC`, -10.31%. For `Cc1nc([C@H]2C[C@H]3CN(C(=O)c4cc(C)c(C)s4)CC[C@@H]3O2)no1` the value was 1.908%. With `COCCOc1ccc(S(=O)(=O)Nc2cccnc2O)cc1C`, the “Percent Effect” value is listed as -11.72%.
